Compounds without any hit were thinned out: in the full panel of roughly 83,000, 20% have a hit.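 Growth was measured after 48 h exposure to one concentration of compound in 96-well plates. Values under 10 count as active.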 Activity calls are given as the source filed them.

This note sets out measurements from PubChem BioAssay (NCI).

The test has as its system NCI-H460 lung. Description: NCI-60 one-dose screen, 48 h (100 = growth as untreated, 0 = no growth, -100 = all killed). As to conditions: 10 µM unless noted. The method, then:
Growth inhibition of the NCI-H460 human Non-Small Cell Lung tumor cell line is measured as a screen for anti-cancer activity. Cells are grown in 96 well plates and exposed to the test compound for 48 hours. Compounds are tested at a single concentration, which is 10^-5 M for most compounds. The reported endpoint is percent growth (GI% or GIPRCNT), where numbers from 0 - 100% represent growth inhibition, and numbers from -100% - 0 represent cell death. For example, a value of 40 represents 60% growth inhibition. A value of 0 means no net growth occurred over the course of the experiment. A value of -40 indicates 40% of cells at the beginning of the experiment died by the end of the experiment. A value of -100 means all cells are dead at the end of the experiment.
NCI-60 Human Tumor Cell Lines Screen was performed using the standard one-dose NCI protocol, which is described in more detail at https://dtp.cancer.gov/discovery_development/nci-60/default.htm.
Compounds with GIPRCNT values below 10 were considered active. Activity score was based on GIPRCNT using the following formula: […]
Score is 0 for GIPRCNT values of 100 or above, 50 for GIPRCNT values of 0, and 100 for GIPRCNT values of -100.
As for `COc1cc2cc(Oc3ccc(NC(=O)Nc4cccc(C(F)(F)F)c4)cc3)c(C)nc2cc1OCCN1CCCCC1`, the growth is -84.2% (active).
The same measure for `CON=C1C[C@]2(C[C@@H]3C[C@@H](C/C=C(\C)C[C@@H](C)/C=C/C=C4\CO[C@@H]5[C@H](O)C(C)=C[C@@H](C(=O)O3)[C@]45O)O2)O[C@H](/C(C)=C/C(C)C)[C@H]1C`: 39.3% (inactive); for `CC(=O)c1cc(C)c(OC(=O)c2ccccc2)c(C)c1`: 106% (inactive).
The same measure for `COc1ncc(F)c(OC)n1`: 108% (inactive); for `CCOc1ccc(/C=N\N2CCCCCC2)cc1OCC`: 106% (inactive); for `CC(C)(C)[Si](C)(C)OC1[C@@H](COC(N)=O)O[C@@H](n2cnc3c(N)ncnc32)[C@H]1O[Si](C)(C)C(C)(C)C` (stereo not given in full): 83.9% (inactive).
As for `Cc1nc2cc(Nc3nc(N4CCOCC4)nc(N4CCN(C)CC4)n3)ccc2n1Cc1ccccc1`, the figure is 107% (inactive); as for `COc1c(Cl)ccc2c(-c3nc4cc(Cl)c(F)cc4s3)cc(=O)oc12`, 99.2% (inactive).
For `COC(=O)[C@H]1CCCN1C(=O)[C@H]1CCCN1C(=O)[C@@H](Cc1c[nH]c2ccccc12)NC(=S)Nc1cc(C(F)(F)F)cc(C(F)(F)F)c1`, the growth is 18.6% (inactive).
In the case of `COc1ccc(C2=NOC(CC(=O)N(CCO)CCO)C2)cc1OC1CCCC1` (stereo not given), the growth was 103% (inactive).
`COc1ccc(Sc2ccc3[nH]c(=O)nc(N)c3c2)cc1`: the growth is 106% (inactive).
As for `Nc1nc(N)c(N=Nc2c(Br)cc(S(N)(=O)=O)cc2Br)c(N)n1`, the figure is 105% (inactive).
The same measure for `O=c1nc(NO)[nH]c(=O)n1Cc1ccccc1`: 109% (inactive).
The same measure for `O=C(Nc1ccc(Cl)c(Cl)c1)OCn1ncc2ccc([N+](=O)[O-])cc21`: 99.8% (inactive).
`COC(=O)/C=C1/CCC2C3CCC4=CC(=O)C(Br)CC4(C)C3C(=O)CC12C` (stereo not given): the growth is 59.3% (inactive).
The same measure for `CC1(C)N=C(N)N=C(N)N1c1cccc(OCCOc2cccc([N+](=O)[O-])c2)c1`: 19% (inactive); for `O=C1c2c(c3c4cc(Br)ccc4[nH]c3c3ccc4ccccc4c23)C(=O)N1O`: 83.8% (inactive); for `Cc1c(NCC(=O)Nc2nc3ccccc3[nH]2)c(=O)n(-c2ccccc2)n1C`: 99.6% (inactive).
As for `Cc1nc2cc(Nc3nc(Nc4ccc(F)cc4)nc(-c4ccc(Cl)cc4)n3)ccc2n1Cc1ccccc1`, the figure is 71.1% (inactive); as for `Cc1nc(NC(=O)COc2cccc(/C=C3\COc4ccccc4C3=O)c2)sc1C`, 9.93% (active).
The same measure for `Cc1ccc(-c2c3c(N)c4c(nc3nc3c2c(C)nn3-c2ccccc2)CCCC4)cc1`: 101% (inactive).
Turning to `N#C/C(=C\c1ccc[nH]1)c1cc2ccccc2[nH]1`, the growth was 71.1% (inactive).
As for `CC(C)OC1=C(Cl)C(=O)c2ccccc2C1=O`, the figure is 103% (inactive).
As for `COc1ccc(-c2nc(Nc3ccc(F)cc3)nc(Nc3ccc4c(c3)nc(C)n4Cc3ccccc3)n2)cc1`, the growth was 30.3% (inactive).
Take `CCN(CC)c1ccc(/C=C(\C#N)c2cc3ccccc3[nH]2)cc1`: the growth is 24.4% (inactive).
Regarding `NC(=O)c1cc(I)ccc1NC(=O)COc1ccc(Cl)cc1Cl`, the growth was 103% (inactive).
In the case of `CCCCOC(=O)C1OC(Oc2ccc3c(C)cc(=O)oc3c2)[C@@H](OC(C)=O)C(OC(C)=O)C1OC(C)=O` (stereo not given in full), the growth is 105% (inactive).
`CCC12CCC3c4ccc(O)cc4CCC3C1CC(O)C2O` (stereo not given): the growth was 88% (inactive).
For the compound `CN1CCc2c(Sc3ccc(C(=O)NO)cc3)c3ccccc3n2C1`, the growth is 40.3% (inactive).
For the compound `NC(=O)c1cccc(-n2ccc3cc(NC(=O)Nc4ccc(Cl)c(Cl)c4)ccc32)n1`, the growth is 75.4% (inactive).
As to `Cn1c2ccc(Cl)cc2c2nn(C(=O)c3ccccc3)c(=O)nc21`, the growth was 105% (inactive).
Consider `CC(C)NCC(O)COc1ccc(CCOCC2CC2)cc1` (stereo not given), for which the growth was 108% (inactive).
The same measure for `O=S(=O)(/N=C1C=C/C(=N\S(=O)(=O)c2ccccc2)c2ccccc2\1)c1ccccc1`: 112% (inactive); for `CCOC(=O)n1cc(C2=C(c3cn(C)c4ccccc34)COC2=O)c2ccccc21`: 3.7% (active); for `O=C(N/N=C(\CS(=O)(=O)c1ccccc1)c1cc2cc(Br)ccc2oc1=O)c1ccccc1`: 99.7% (inactive).
The same measure for `CN1CCN(CCCn2c3c(sc4ncccc43)c(=O)n3nnc(-c4ccccc4)c23)CC1`: -70.7% (active); for `COc1cc(/C=C/C(=O)CC(=O)/C=C/c2cc(Br)c(OC)c(OC)c2)cc(Br)c1OC`: 109% (inactive); for `COc1ccc(NS(=O)(=O)c2ccc(-c3cnc(C4CC4)o3)cc2)cc1`: 33.2% (inactive).
Take `N#CC1=C(N)Oc2cc(N)ccc2C1c1ccc(F)cc1` (stereo not given): the growth is 100% (inactive).
In the case of `Cc1nc2cc(Nc3nc(Nc4ccc(F)cc4)nc(N4CCN(C)CC4)n3)ccc2n1Cc1ccccc1`, the growth was 3.42% (active).
